This excerpt belongs to a sample that is enriched for hits.
Chlamy TAG = increases triacylglycerol in Chlamydomonas reinhardtii. calls only at 10 µM (by protocol). 44,000 tested, 0.84% active. AID 1159537. Chlamydomonas reinhardtii TAG, Nile Red fluorescence, 72 h; call rule not given here;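 also: hits raise Nile Red signal meaning more stored TAG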
Calls only; i = inactive; + = active, no number.

SMILES	Chlamy TAG
C=C(C)CN(CC)C1CCN(Cc2ccccc2)CC1	i
CCOc1ccc(N(C(C)C(=O)NCc2ccccc2OC)S(C)(=O)=O)cc1 (configuration not stated)	i
COCCNC(=O)c1ccc(OC)c([N+](=O)[O-])c1	i
O=C(Nc1nc2ccccc2s1)c1ccc(S(=O)(=O)N2CCOCC2)cc1	i
O=C(Nc1ccc(F)cc1)c1cccc(Cl)c1Cl	i
COc1ccccc1C(=O)NC1CCS(=O)(=O)C1 (configuration not stated)	i
CC(C)(C)c1ccc(OCC(O)CN2CCN(CCO)CC2)cc1 (configuration not stated)	+
CCc1nc2c(cnn2-c2ccccc2)c(=O)n1-c1cccnc1	i
CC(C)Oc1ccc(C(=O)Nc2ccccc2C(N)=O)cc1	i
CCc1ccc(CN2CCC(N3CCN(c4ccccc4OC)CC3)CC2)cc1	i
O=S(=O)(c1ccc(F)cc1)n1cccc1	+
Cc1c(Cl)cccc1NC(=O)C(=O)NCCc1c[nH]c2ccccc12	i
Cc1cc(OCC(O)CN2CCN(CCO)CC2)ccc1C(C)C (configuration not stated)	+
CCOc1cc(CN(C)CCN(C)C)ccc1O	i
COc1ccc(NC(=O)CCC2CCCCC2)c(OC)c1	i
Brc1ccccc1OCCCCN1CCCCC1	i
CC1CCC(N2CCN(c3ncccn3)CC2)C1 (configuration not stated)	i
Cc1ccc(OCCCCN2CCCCC2)cc1	i
O=[N+]([O-])c1ccc(S(=O)(=O)N2CCN(Cc3cc(Br)ccc3O)CC2)cc1	i
COc1ccc(-c2nc3c(n2O)CCc2c-3no[n+]2[O-])cc1OC	i
COc1ccc(C(=O)c2ccc(N3CCOCC3)c([N+](=O)[O-])c2)cc1	i
Cc1ccc(OCCCCN2CCCCC2)c(C)c1	+
O=C(O)CCCOc1ccc([N+](=O)[O-])cc1	i
O=[N+]([O-])c1ccc(CN2CCCCC2)cc1	i
Cc1ccccc1OCCOCCN1CCN(C)CC1	i
SMILES	Chlamy TAG
Cc1ccc(OCCCCN2CCOCC2)c(Br)c1	i
O=C(NCCCc1ccccc1)c1cccc([N+](=O)[O-])c1	i
O=[N+]([O-])c1ccccc1CN1CCCC1	i
O=C(CN1CCCCC1)NCC12CC3CC(CC(C3)C1)C2	+
COc1cccc(N2CCN(Cc3ccsc3)CC2)c1	+
COc1ccccc1N1CCN(C2CCN(Cc3cccc(F)c3)CC2)CC1	+
Cc1ccc(Cl)cc1N(CC(=O)NCc1cccnc1)S(C)(=O)=O	i
COc1ccc(S(=O)(=O)Nc2cccc(C(C)=O)c2)cc1OC	i

Screens (PubChem)
